Rin1 Abl inh: inhibitors of Rin1-Abl protein binding, primary screen, biochemical, TR-FRET. Tyrosine-protein kinase ABL1 (Homo sapiens) + Ras and Rab interactor 1 (Homo sapiens), …. inhibition, % at 7.35 µM. actives 0.4% (n = 360,000); in the data active = inhibition above about 5%, passing the limit was not always enough
PAFAH1B2 FP inh: PAFAH1B2 enzyme inhibitors, primary screen, biochemical, fluorescence polarization, human. AID 492953, 2010. recombinant PAFAH1B2, FP-rhodamine activity probe. actives 1.2% (n = 340,000). Platelet-activating factor acetylhydrolase IB subunit alpha2 (Homo sapiens), P68402. inhibition, % at 3.39 µM;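 active = inhibition above the mean of all tested compounds plus 3 SD, cut at about 24% in these data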;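 also: 0% = enzyme with DMSO and 100% = wells lacking PAFAH1B2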
pPAFAH FP inh: pPAFAH enzyme inhibitors, primary screen, biochemical, fluorescence polarization, human. Platelet-activating factor acetylhydrolase (Homo sapiens), Q13093. recombinant pPAFAH, FP-rhodamine probe fluorescence polarization. inhibition, % at 3.39 µM. actives 1.5% (n = 330,000). AID 463082, 2010;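 active = inhibition above the mean inhibition across the screen plus 3 SD, cut at about 25% in these data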;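 also: inhibitors block binding of the rhodamine activity-based probe so polarization drops; 0% = enzyme with DMSO and 100% = wells lacking pPAFAH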
E coli Lon inh: inhibitors of E. coli Lon protease, primary screen, biochemical, fluorescence polarization. P0A9M0. purified E. coli Lon protease. inhibition, % at 7.94 µM. actives 0.42% (n = 360,000). AID 602123, 2011; in the data active = inhibition above about 13%, passing the limit was not always enough;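 also: 0% = enzyme with probe and DMSO and 100% = no enzyme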
Target sequence (P0A9M0 whole entry, looked up): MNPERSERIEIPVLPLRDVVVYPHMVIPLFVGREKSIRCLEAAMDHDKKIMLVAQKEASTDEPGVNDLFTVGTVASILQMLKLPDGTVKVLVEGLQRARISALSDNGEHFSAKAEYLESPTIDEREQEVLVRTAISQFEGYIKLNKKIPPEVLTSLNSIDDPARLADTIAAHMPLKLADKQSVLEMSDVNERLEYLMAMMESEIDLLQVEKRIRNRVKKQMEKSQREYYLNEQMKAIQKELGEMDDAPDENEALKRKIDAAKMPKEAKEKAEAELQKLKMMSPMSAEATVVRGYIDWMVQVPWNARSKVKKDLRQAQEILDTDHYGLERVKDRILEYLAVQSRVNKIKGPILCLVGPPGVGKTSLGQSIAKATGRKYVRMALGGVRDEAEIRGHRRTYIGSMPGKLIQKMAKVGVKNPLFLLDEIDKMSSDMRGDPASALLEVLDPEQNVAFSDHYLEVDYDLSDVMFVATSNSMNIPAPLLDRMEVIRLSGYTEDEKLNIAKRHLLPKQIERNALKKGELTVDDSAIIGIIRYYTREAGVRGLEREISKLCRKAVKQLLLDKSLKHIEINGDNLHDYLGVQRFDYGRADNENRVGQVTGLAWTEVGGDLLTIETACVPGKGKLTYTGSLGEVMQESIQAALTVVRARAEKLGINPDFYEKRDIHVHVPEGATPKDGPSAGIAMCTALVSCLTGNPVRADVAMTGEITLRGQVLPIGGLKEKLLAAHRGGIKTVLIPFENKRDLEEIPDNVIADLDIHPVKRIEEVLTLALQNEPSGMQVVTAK
PAFAH1B3 FP inh: PAFAH1B3 enzyme inhibitors, primary screen, biochemical, fluorescence polarization, human; Platelet-activating factor acetylhydrolase IB subunit alpha1 (Homo sapiens), Q15102; recombinant PAFAH1B3, FP-rhodamine probe; inhibition, % at 3.39 µM; actives 0.28% (n = 340,000); AID 492972, 2010;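 active = inhibition above the screen-wide average of all tested compounds plus 3 SD, cut at about 25% in these data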;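 also: 0% = enzyme with DMSO only and 100% = wells lacking PAFAH1B3 protein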
PAFAH2 inh: PAFAH2 enzyme inhibitors, primary screen, biochemical, fluorescence polarization, human; recombinant PAFAH2, FP-rhodamine activity probe; inhibition, % at 3.39 µM; actives 0.99% (n = 340,000); AID 492956, 2010;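 active = inhibition above the mean over all tested compounds plus 3 SD, cut at about 30% in these data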;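 also: inhibitors block probe labeling of enzyme so polarization drops; 0% = enzyme with DMSO and 100% = wells lacking PAFAH2 protein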
Starred values were filed as active, the others as inactive. The list is not random: actives were taken first. Their share in the collection is about 3.1%.

Results for NS(=O)(=O)c1ccc(-c2ccc(/C=N/Nc3ccc(C(=O)O)cc3)o2)cc1 ?
Rin1 Abl inh: -3; PAFAH1B2 FP inh: 8; pPAFAH FP inh: 21; E coli Lon inh: -16; PAFAH1B3 FP inh: 5; PAFAH2 inh: 3

What do the screens show for `COc1ccc2nc3oc(C(=O)N4CCC(C(N)=O)CC4)cc3cc2c1`?
Rin1 Abl inh: -2; PAFAH1B2 FP inh: -1; pPAFAH FP inh: 31*; E coli Lon inh: -3; PAFAH1B3 FP inh: 18; PAFAH2 inh: 5

How did CCC1CCCCN1CC(=O)c1c(C)[nH]c2cc(C)ccc12 (stereo unspecified) do in these assays?
Rin1 Abl inh: -1; PAFAH1B2 FP inh: 0; E coli Lon inh: -4; PAFAH1B3 FP inh: 9; PAFAH2 inh: 3

How did O=C(CSc1ccc(Cl)cc1)NC1=NN(c2ccccc2)C(=O)C1 do in these assays?
Rin1 Abl inh: -1; PAFAH1B2 FP inh: 96*; pPAFAH FP inh: 32*; E coli Lon inh: -4; PAFAH1B3 FP inh: 7; PAFAH2 inh: 18

Results for CC(CC(=O)NCc1ccco1)S(=O)(=O)c1ccc2c(c1)CCN2C(=O)C1CC1 (stereo unspecified) ?
Rin1 Abl inh: 0; PAFAH1B2 FP inh: 0; pPAFAH FP inh: -1; E coli Lon inh: 0; PAFAH1B3 FP inh: 0; PAFAH2 inh: 12

Results for COc1ccc(NS(=O)(=O)c2cccc(C(=O)NNC(=O)CNC(=O)c3cccc(C)c3)c2)cc1 ?
Rin1 Abl inh: 0; PAFAH1B2 FP inh: 0; pPAFAH FP inh: 34*; E coli Lon inh: -15; PAFAH1B3 FP inh: 7; PAFAH2 inh: -6

What do the screens show for `O=C(COC(=O)CCC1CCCC1)Nc1ccc(Cl)cc1F`?
Rin1 Abl inh: 0; PAFAH1B2 FP inh: 7; pPAFAH FP inh: 27*; E coli Lon inh: 0; PAFAH1B3 FP inh: 7; PAFAH2 inh: 24

How did COc1ccc(C2CC(c3cccc(Br)c3)=NN2c2ccc(S(N)(=O)=O)cc2)cc1 (stereo unspecified) do in these assays?
Rin1 Abl inh: -3; PAFAH1B2 FP inh: 2; pPAFAH FP inh: 32*; E coli Lon inh: 0; PAFAH1B3 FP inh: 7; PAFAH2 inh: -3

What do the screens show for `O=C(CN1CCN(S(=O)(=O)c2ccc(Br)cc2)CC1)N/N=C/c1ccco1`?
Rin1 Abl inh: -5; PAFAH1B2 FP inh: 30*; pPAFAH FP inh: 4; E coli Lon inh: -12; PAFAH1B3 FP inh: 4; PAFAH2 inh: 13

How did C=CC[C@H](CC(=O)N(CCO)Cc1ccccc1)C(=O)N[C@@H](C)COC(=O)[C@@H](CC=C)Cc1ccc(F)cc1 do in these assays?
Rin1 Abl inh: 1; PAFAH1B2 FP inh: 26*; pPAFAH FP inh: 4; E coli Lon inh: 7; PAFAH1B3 FP inh: 6; PAFAH2 inh: -10

How did CN(C(=O)NC1CCCCC1)[C@H]1C[C@H]2c3[nH]c4ccccc4c3CCN2C(=O)[C@H]1CO do in these assays?
Rin1 Abl inh: -2; E coli Lon inh: -12

What do the screens show for `Oc1c(/C=N/Nc2cccc3cccnc23)ccc2ccccc12`?
Rin1 Abl inh: 0; PAFAH1B2 FP inh: 3; pPAFAH FP inh: 30*; E coli Lon inh: 7; PAFAH1B3 FP inh: 3; PAFAH2 inh: -18

What do the screens show for `O=C(NNC(=O)c1cc(Br)ccc1Cl)c1csc(N2CCOCC2)n1`?
Rin1 Abl inh: 3; PAFAH1B2 FP inh: 3; pPAFAH FP inh: 1; E coli Lon inh: -2; PAFAH1B3 FP inh: 3; PAFAH2 inh: -2

How did COc1ccc(-c2csc(Nc3ccc(S(=O)(=O)Nc4cc(C)on4)cc3)n2)cc1 do in these assays?
Rin1 Abl inh: -3; PAFAH1B2 FP inh: 5; pPAFAH FP inh: 27*; E coli Lon inh: 7; PAFAH1B3 FP inh: -2; PAFAH2 inh: 18

Results for COc1ccc(NS(=O)(=O)c2ccc(N3CCCC3)c(NC(=S)Nc3ccc(SC(F)F)cc3)c2)cc1 ?
Rin1 Abl inh: -1; PAFAH1B2 FP inh: 1; pPAFAH FP inh: 34*; E coli Lon inh: 3; PAFAH1B3 FP inh: -2; PAFAH2 inh: 4

Results for COc1ccc(C(=O)N2CCNC(=O)C2)cc1S(=O)(=O)Nc1ccc(Br)cc1 ?
Rin1 Abl inh: 3; PAFAH1B2 FP inh: 6; pPAFAH FP inh: 34*; E coli Lon inh: -16; PAFAH1B3 FP inh: 2; PAFAH2 inh: 0

Results for CSCCC(NC(=O)c1ccc([N+](=O)[O-])cc1Cl)C(=O)OCC(=O)NC(=O)CN1CCCC1=O (stereo unspecified) ?
Rin1 Abl inh: -1; PAFAH1B2 FP inh: -3; pPAFAH FP inh: 1; E coli Lon inh: -4; PAFAH1B3 FP inh: 7; PAFAH2 inh: -4

How did COc1ccc(NC(=O)CSc2nc3c(sc4ccccc43)c(=O)n2CCCN2CCCC2)cc1 do in these assays?
Rin1 Abl inh: -8; PAFAH1B2 FP inh: 0; pPAFAH FP inh: 5; E coli Lon inh: 5; PAFAH1B3 FP inh: 7; PAFAH2 inh: 3

Results for COc1ccc(NS(=O)(=O)c2cccc(C(=O)NNC(=O)CNC(=O)c3ccccc3)c2)cc1 ?
Rin1 Abl inh: 3; PAFAH1B2 FP inh: -2; pPAFAH FP inh: 28*; E coli Lon inh: -15; PAFAH1B3 FP inh: 5; PAFAH2 inh: -1

What do the screens show for `CCOc1ccc2oc(C(=O)OCC(=O)NC3CCCCC3)c(C)c2c1`?
Rin1 Abl inh: -1; PAFAH1B2 FP inh: -4; pPAFAH FP inh: 26*; E coli Lon inh: -8; PAFAH1B3 FP inh: -2; PAFAH2 inh: 61*

Results for CCN1CCN(c2ccc(S(=O)(=O)N3CCOCC3)cc2N)CC1 ?
Rin1 Abl inh: 1; PAFAH1B2 FP inh: 2; pPAFAH FP inh: 1; E coli Lon inh: -11; PAFAH1B3 FP inh: 3; PAFAH2 inh: 3

Results for O=Cc1c(N2CCSCC2)nc2ccccn2c1=O ?
Rin1 Abl inh: 0; PAFAH1B2 FP inh: 4; pPAFAH FP inh: 4; E coli Lon inh: 4; PAFAH1B3 FP inh: 9; PAFAH2 inh: 2

Results for Cc1cc(O)c(C(=O)/C=C/c2ccccc2)c(=O)o1 ?
Rin1 Abl inh: 3; PAFAH1B2 FP inh: 4; E coli Lon inh: -87; PAFAH1B3 FP inh: 4; PAFAH2 inh: 6

Results for N#CC1=C(S)N(c2ccccc2)C(c2ccc(-c3cccc(Cl)c3)o2)NC1=O (stereo unspecified) ?
Rin1 Abl inh: 0; PAFAH1B2 FP inh: 5; pPAFAH FP inh: 28*; E coli Lon inh: -8; PAFAH1B3 FP inh: -2; PAFAH2 inh: 7

How did O=C(COc1ccc2c(-c3ccccc3)cc(=O)oc2c1)N[C@@H](Cc1c[nH]c2ccc(O)cc12)C(=O)O do in these assays?
Rin1 Abl inh: -3; PAFAH1B2 FP inh: 63*; pPAFAH FP inh: 16; E coli Lon inh: -10; PAFAH1B3 FP inh: 5; PAFAH2 inh: -2

Assay outcomes from PubChem BioAssay.
